# Data reported in ChEMBL document CHEMBL1961873, “Compounds: GSK PKIS; Assays: Nanosyn kinase panel” (2012).
# Assays:
# [1] = target: T1, Tyrosine-protein kinase ITK/TSK (Homo sapiens) (UniProt Q08881); conditions: at 1 µM;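 note: values are mean percent inhibition of ITK from the GSK PKIS screen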
# T1 sequence (whole entry): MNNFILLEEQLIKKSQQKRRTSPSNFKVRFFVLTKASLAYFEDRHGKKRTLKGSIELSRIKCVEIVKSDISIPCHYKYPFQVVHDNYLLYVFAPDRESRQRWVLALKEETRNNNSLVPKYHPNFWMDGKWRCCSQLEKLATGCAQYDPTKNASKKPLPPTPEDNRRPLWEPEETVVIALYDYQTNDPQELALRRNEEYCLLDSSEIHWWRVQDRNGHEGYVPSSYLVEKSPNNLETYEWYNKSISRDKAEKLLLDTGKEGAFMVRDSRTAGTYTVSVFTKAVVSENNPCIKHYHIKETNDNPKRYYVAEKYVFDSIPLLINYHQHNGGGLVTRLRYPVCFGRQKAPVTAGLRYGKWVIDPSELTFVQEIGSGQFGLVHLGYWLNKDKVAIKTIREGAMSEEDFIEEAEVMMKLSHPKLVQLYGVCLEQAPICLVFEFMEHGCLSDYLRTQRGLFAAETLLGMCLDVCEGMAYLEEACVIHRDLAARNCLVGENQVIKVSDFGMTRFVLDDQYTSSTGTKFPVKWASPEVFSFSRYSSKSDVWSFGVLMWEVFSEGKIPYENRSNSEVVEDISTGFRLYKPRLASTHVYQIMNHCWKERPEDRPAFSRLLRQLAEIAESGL
# [2] = target: Tyrosine-protein kinase JAK1 (Homo sapiens) (UniProt P23458); conditions: at 0.1 µM
# [3] = target: Tyrosine-protein kinase JAK1 (Homo sapiens) (UniProt P23458); conditions: at 1 µM
# [4] = target: Tyrosine-protein kinase JAK2 (Homo sapiens) (UniProt O60674); conditions: at 0.1 µM
# [5] = target: Tyrosine-protein kinase JAK2 (Homo sapiens) (UniProt O60674); conditions: at 1 µM
# [6] = target: T2, Tyrosine-protein kinase JAK3 (Homo sapiens) (UniProt P52333); conditions: at 0.1 µM
# T2 sequence (whole entry): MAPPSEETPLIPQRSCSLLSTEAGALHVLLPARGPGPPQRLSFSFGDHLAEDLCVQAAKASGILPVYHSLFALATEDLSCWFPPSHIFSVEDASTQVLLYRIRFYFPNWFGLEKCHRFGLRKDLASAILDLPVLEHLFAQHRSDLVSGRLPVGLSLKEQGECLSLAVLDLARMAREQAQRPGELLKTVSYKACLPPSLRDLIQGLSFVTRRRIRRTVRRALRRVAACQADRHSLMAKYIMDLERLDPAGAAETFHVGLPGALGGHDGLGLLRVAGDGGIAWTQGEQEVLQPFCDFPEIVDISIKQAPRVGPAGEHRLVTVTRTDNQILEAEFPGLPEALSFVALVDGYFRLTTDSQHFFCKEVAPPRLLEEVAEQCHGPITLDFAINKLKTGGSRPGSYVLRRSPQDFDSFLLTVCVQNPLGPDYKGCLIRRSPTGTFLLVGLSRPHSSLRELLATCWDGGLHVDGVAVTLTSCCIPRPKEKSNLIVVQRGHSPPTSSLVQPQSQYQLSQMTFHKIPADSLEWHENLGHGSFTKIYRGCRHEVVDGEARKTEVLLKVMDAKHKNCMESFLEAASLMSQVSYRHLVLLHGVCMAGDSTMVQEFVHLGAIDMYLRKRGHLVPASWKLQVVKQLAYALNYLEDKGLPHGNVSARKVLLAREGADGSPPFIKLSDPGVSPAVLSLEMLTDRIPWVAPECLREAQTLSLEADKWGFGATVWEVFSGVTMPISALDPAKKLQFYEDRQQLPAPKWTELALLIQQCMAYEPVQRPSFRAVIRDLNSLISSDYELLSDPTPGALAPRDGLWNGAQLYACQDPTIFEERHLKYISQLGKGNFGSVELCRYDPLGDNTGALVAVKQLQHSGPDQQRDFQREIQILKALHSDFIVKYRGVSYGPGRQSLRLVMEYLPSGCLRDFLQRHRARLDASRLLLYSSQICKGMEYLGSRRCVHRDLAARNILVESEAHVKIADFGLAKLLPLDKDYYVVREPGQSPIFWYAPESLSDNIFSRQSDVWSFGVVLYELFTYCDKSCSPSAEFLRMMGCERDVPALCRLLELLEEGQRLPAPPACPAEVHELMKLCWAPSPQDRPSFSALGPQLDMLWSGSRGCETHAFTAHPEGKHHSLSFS
# [7] = target: T2, Tyrosine-protein kinase JAK3 (Homo sapiens); conditions: at 1 µM
# [8] = target: Vascular endothelial growth factor receptor 2 (Homo sapiens) (UniProt P35968); conditions: at 0.1 µM
# [9] = target: Vascular endothelial growth factor receptor 2 (Homo sapiens) (UniProt P35968); conditions: at 1 µM
# [10] = target: Mast/stem cell growth factor receptor Kit (Homo sapiens) (UniProt P10721); conditions: at 0.1 µM
# [11] = target: Mast/stem cell growth factor receptor Kit (Homo sapiens) (UniProt P10721); conditions: at 1 µM
# [12] = system: Mast/stem cell growth factor receptor Kit (Homo sapiens), P10721 [D816V]; conditions: at 0.1 µM
# [13] = system: Mast/stem cell growth factor receptor Kit (Homo sapiens), P10721 [D816V]; conditions: at 1 µM
# [14] = system: Mast/stem cell growth factor receptor Kit (Homo sapiens), P10721 [T670I]; conditions: at 0.1 µM
# [15] = system: Mast/stem cell growth factor receptor Kit (Homo sapiens), P10721 [T670I]; conditions: at 1 µM
# [16] = system: Mast/stem cell growth factor receptor Kit (Homo sapiens), P10721 [V560G]; conditions: at 0.1 µM
# [17] = system: Mast/stem cell growth factor receptor Kit (Homo sapiens), P10721 [V560G]; conditions: at 1 µM
# [18] = target: Tyrosine-protein kinase Lck (Homo sapiens) (UniProt P06239); conditions: at 0.1 µM
# [19] = target: Tyrosine-protein kinase Lck (Homo sapiens) (UniProt P06239); conditions: at 1 µM
# [20] = target: Leukocyte tyrosine kinase receptor (Homo sapiens) (UniProt P29376); conditions: at 0.1 µM
# Leukocyte tyrosine kinase receptor (Homo sapiens), sequence (P29376 whole entry): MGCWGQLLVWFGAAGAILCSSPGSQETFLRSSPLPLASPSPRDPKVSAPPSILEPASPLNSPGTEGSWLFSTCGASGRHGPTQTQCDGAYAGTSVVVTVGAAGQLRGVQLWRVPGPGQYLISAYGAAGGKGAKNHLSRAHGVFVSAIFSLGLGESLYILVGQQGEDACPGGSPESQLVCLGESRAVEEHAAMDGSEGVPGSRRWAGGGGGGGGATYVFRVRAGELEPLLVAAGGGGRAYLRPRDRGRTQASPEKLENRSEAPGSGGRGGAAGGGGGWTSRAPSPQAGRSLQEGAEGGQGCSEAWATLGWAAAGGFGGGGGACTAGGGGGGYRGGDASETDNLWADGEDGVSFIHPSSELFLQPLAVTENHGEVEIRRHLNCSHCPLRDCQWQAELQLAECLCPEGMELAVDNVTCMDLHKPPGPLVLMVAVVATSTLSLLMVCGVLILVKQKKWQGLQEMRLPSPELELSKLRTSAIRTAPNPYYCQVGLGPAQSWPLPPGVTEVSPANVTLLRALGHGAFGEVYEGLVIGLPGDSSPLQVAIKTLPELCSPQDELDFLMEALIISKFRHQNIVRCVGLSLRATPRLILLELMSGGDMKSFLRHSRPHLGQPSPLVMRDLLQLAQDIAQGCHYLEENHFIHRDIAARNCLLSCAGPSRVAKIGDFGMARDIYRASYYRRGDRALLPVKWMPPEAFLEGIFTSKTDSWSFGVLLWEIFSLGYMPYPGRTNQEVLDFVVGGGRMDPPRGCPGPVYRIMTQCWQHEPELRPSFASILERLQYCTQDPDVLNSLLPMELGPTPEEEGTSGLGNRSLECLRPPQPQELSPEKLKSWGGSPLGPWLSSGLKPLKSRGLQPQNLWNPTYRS
# Mast/stem cell growth factor receptor Kit (Homo sapiens), P10721 [D816V], sequence (P10721 whole entry D816V): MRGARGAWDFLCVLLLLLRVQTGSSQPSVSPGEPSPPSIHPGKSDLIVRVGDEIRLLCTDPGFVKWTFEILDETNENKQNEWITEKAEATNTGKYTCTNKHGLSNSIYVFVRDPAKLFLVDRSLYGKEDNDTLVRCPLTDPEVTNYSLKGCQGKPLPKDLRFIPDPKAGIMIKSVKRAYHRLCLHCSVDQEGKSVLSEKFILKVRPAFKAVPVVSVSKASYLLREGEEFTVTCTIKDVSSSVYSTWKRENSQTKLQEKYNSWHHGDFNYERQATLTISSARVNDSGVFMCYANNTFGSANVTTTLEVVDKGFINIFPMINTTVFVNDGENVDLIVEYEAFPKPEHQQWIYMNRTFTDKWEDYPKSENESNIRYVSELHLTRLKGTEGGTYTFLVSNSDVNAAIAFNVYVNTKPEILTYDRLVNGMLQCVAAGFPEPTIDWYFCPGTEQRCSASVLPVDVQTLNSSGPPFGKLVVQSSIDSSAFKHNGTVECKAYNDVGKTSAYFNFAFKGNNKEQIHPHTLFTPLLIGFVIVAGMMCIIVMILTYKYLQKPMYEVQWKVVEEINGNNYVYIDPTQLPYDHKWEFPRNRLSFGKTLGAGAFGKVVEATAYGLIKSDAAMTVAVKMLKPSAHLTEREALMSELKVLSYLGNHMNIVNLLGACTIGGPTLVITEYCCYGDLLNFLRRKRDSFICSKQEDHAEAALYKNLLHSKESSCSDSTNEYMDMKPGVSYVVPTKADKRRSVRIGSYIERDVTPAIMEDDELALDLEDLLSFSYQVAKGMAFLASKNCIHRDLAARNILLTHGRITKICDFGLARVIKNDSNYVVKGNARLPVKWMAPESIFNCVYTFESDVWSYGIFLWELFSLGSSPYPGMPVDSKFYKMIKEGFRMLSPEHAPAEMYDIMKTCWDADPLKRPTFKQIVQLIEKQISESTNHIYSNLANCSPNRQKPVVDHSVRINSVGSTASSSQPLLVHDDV
# Vascular endothelial growth factor receptor 2 (Homo sapiens), sequence (P35968 whole entry): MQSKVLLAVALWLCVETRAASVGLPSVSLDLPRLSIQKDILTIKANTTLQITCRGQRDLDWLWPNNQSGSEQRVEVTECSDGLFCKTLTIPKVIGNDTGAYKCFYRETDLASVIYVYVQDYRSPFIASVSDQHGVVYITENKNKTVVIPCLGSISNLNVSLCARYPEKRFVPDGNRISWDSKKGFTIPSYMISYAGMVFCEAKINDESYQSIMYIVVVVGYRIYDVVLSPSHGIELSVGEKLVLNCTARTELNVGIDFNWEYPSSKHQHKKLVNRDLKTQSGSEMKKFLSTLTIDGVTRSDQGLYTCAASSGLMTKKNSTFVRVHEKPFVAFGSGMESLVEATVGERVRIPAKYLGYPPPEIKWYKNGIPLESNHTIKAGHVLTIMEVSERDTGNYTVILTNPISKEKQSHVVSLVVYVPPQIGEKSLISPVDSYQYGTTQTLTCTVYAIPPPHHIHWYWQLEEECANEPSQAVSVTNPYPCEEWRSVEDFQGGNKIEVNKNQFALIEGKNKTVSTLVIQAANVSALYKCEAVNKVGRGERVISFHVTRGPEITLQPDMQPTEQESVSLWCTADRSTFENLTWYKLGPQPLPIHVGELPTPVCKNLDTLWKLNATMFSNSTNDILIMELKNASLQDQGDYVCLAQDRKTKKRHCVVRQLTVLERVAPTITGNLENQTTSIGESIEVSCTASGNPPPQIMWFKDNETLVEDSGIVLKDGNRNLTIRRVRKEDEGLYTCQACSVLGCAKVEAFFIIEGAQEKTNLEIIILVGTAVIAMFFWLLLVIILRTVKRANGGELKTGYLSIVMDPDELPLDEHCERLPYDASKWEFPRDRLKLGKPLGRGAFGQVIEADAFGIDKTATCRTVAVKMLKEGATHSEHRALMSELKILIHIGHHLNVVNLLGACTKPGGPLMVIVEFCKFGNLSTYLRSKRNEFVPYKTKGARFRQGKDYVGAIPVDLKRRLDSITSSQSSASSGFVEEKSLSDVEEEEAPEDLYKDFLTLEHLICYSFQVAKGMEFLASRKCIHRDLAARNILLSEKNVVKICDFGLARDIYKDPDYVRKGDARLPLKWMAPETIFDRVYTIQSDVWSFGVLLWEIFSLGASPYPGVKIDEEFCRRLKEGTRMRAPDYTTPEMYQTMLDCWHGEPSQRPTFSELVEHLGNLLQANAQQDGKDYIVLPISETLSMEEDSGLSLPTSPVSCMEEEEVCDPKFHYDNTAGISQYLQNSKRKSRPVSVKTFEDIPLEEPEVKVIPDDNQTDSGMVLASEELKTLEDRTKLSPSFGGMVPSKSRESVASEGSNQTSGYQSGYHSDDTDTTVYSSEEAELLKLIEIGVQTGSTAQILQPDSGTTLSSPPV
# Mast/stem cell growth factor receptor Kit (Homo sapiens), P10721 [V560G], sequence (P10721 whole entry V560G): as the sequence (P10721 whole entry D816V) above, with V560G, V816D counted along it
# Tyrosine-protein kinase JAK1 (Homo sapiens), sequence (P23458 whole entry): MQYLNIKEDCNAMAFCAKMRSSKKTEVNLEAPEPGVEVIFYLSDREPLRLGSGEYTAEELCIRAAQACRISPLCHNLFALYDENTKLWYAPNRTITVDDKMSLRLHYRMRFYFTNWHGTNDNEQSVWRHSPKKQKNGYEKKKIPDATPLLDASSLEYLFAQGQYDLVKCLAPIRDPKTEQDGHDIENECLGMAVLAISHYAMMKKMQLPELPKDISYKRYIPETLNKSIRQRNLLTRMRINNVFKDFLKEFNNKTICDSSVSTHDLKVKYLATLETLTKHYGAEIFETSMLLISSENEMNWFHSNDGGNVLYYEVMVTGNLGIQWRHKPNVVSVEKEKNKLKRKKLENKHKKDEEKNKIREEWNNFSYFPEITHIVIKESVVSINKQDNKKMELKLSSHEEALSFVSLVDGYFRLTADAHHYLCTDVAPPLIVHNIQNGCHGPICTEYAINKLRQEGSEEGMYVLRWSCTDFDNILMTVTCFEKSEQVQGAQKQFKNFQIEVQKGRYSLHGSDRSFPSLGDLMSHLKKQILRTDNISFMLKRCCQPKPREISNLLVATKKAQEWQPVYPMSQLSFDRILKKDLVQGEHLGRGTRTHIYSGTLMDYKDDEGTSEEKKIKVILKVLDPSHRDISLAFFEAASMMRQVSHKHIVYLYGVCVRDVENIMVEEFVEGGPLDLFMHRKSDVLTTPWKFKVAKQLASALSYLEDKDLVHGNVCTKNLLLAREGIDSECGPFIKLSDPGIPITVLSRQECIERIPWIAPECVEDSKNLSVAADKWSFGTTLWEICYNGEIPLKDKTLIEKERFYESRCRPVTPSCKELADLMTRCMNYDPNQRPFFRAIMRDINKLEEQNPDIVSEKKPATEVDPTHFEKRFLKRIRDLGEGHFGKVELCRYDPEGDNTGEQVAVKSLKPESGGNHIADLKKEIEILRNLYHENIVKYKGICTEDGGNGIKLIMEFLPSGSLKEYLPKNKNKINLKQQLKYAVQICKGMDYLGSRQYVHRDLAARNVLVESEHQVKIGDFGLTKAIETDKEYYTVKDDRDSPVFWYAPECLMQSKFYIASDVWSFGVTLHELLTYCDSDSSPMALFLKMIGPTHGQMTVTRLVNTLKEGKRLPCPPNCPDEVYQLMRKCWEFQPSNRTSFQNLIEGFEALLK
# Mast/stem cell growth factor receptor Kit (Homo sapiens), P10721 [T670I], sequence (P10721 whole entry T670I): as the sequence (P10721 whole entry D816V) above, with T670I, V816D counted along it
# Tyrosine-protein kinase Lck (Homo sapiens), sequence (P06239 2-509 limits assumed): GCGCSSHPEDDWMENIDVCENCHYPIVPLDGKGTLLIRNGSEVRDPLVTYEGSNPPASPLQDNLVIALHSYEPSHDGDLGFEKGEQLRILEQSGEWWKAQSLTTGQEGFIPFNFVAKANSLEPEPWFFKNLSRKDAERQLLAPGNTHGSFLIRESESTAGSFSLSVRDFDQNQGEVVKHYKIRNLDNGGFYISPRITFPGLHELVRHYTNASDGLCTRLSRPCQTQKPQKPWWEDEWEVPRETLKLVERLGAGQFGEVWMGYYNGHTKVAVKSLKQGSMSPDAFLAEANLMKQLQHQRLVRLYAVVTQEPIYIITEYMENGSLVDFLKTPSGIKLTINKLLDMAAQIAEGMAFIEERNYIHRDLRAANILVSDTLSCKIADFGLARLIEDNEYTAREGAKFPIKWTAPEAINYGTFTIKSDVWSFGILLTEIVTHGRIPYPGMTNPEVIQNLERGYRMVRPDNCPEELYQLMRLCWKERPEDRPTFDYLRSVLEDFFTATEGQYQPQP
# Mast/stem cell growth factor receptor Kit (Homo sapiens), sequence (P10721 whole entry): as the sequence (P10721 whole entry D816V) above, with V816D counted along it
SMILES,inhibition [1] [%],inhibition [2] [%],inhibition [3] [%],inhibition [4] [%],inhibition [5] [%],inhibition [6] [%],inhibition [7] [%],inhibition [8] [%],inhibition [9] [%],inhibition [10] [%],inhibition [11] [%],inhibition [12] [%],inhibition [13] [%],inhibition [14] [%],inhibition [15] [%],inhibition [16] [%],inhibition [17] [%],inhibition [18] [%],inhibition [19] [%],inhibition [20] [%]
O=C(Nc1n[nH]c2cc(-c3cc(F)ccc3F)ccc12)C1CC1,7.94,3.49,8.44,1.64,1.73,-0.26,-0.99,6.28,12,4.01,7.05,1.5,3.88,2.63,3.43,1.22,1.15,1.37,6.57,6.64
COc1ccc(C2=C(N3CCc4ccccc43)C(=O)NC2=O)cc1,2.26,3.92,7.64,2.9,3.26,-0.7,1.63,8.98,14.5,7.63,15.1,3.56,3.25,6.38,5.55,3.19,4.55,4.42,4.16,5.23
CCS(=O)(=O)c1ccc(OC)c(Nc2ncc(-c3ccccc3Cl)o2)c1,1.73,5.17,-2.96,1.84,0.94,0.9,4.04,8.35,33.8,17.3,85.2,0.9,0.58,0.14,24.3,3.4,8.88,4.24,10.2,1.67
CCc1nccc2c1nc(-c1nonc1N)n2CC,1.25,0.52,-2.63,3.71,2.91,0,0.61,5.64,17.7,0.21,0.89,0.61,-2.34,-0.13,-2.18,3.98,0.88,0.67,6.3,6.17
COc1cccc(-n2cnc3c(N/N=C/c4ccncc4)ncnc32)c1,-1.27,4.44,16.3,0.27,0.37,-2.48,-2.19,-0.11,11.2,33.4,83.4,0.1,3.79,-2.23,6.36,3.15,18.8,3.69,29.3,-1.69
O=C(Nc1n[nH]c2nc(-c3ccco3)ccc12)C1CC1,2.43,-0.37,-0.27,0.87,2.09,0.01,2.11,7.28,14,3.39,1.57,-0.41,0.03,1.03,2.02,3.13,6.74,1.24,3.59,1.06
FC(F)(F)c1cccc(Nc2nccc(-c3cnn4nc(-c5ccccc5)ccc34)n2)c1,3.33,-0.86,0.5,-0.15,0.22,-1.84,-0.12,0.05,6.02,5.78,37.3,1.06,0.54,1.8,5.77,-2.09,1.67,1.68,2.24,0.59
